The record followed here is PubChem BioAssay (NCATS).

The target of assay [1] is N-terminal Xaa-Pro-Lys N-methyltransferase 1 (Homo sapiens) (UniProt Q9BV86). The assay is described as follows: qHTS Assay for Inhibitors of N-terminal methyltransferase 1 (NTMT1): LOPAC validation of the NTMT1 SAHH-coupled ThioGlo3 Assay (AID 1347143).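 Note: SAH from peptide methylation measured as thiol fluorescence via SAHH coupling and ThioGlo3; nearly all actives have a fitted effect of over 70% in size.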 The procedure, abridged: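 Steps: dispense 125nM NTMT1; pin-transfer test compounds at several concentrations, with 1uM RCC1-6 peptide as control; incubate 1 min; start with reagent holding 100uM SAM, 10uM SAHH, 15uM ThioGlo3; read at 0 and 30 min.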
Sequence of N-terminal Xaa-Pro-Lys N-methyltransferase 1 (Homo sapiens) (Q9BV86 whole entry, looked up): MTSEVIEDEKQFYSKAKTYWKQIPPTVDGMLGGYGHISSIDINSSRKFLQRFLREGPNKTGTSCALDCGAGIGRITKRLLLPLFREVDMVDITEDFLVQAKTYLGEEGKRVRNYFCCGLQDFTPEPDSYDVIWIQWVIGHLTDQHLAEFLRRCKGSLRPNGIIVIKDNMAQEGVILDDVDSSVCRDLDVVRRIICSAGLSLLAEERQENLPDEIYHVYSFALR
A general note: Quantitative high-throughput screening tests each substance at several concentrations.

Assay [2] has as its system Zika virus NS2B-NS3 protease (unlinked). The assay is described as follows: Optimization of GU AMC qHTS for Zika virus inhibitors: Unlinked NS2B-NS3 protease assay (AID 1347151). Note: series mostly up to about 52 µM; nearly all actives have a fitted effect of over 80% in size. In outline: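 Noncovalent NS2B hydrophilic domain–NS3 protease complex (25 nM final) in 10 mM Tris-HCl pH 8.0, 0.01% Tween 20; AMC substrate, room temperature 15 min (~20% conversion); fluorescence change normalized, 4-parameter Hill fit.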

Assay [3] can be described thus: qHTS of pediatric cancer cell lines to identify multiple opportunities for drug repurposing: Confirmatory screen for NB-EBc1 cells (AID 1347115).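 Note: cells exposed to compound for 48 h before the viability read; nearly all actives have a fitted effect of over 45% in size.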 In outline:
(§1)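 Viability after 48 h compound treatment at 37C, 500-1,000 cells/well, read as ATP luminescence with CellTiter-Glo. Primary screens used 11-point (MIPE, 0.78 nM-46 µM) or 8-point (NPC, 0.59 nM-46 µM) final concentrations; follow-up screens used 11-point dilutions.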

Assay [4] is described as follows: qHTS of pediatric cancer cell lines to identify multiple opportunities for drug repurposing: Confirmatory screen for BT-37 cells (AID 1347117). Note: nearly all actives have a fitted effect of over 55% in size. Note: potency is the fitted concentration of half-maximal effect. The procedure, abridged:
as §1

A short description of assay [5]: qHTS of pediatric cancer cell lines to identify multiple opportunities for drug repurposing: Confirmatory screen for TC32 cells (AID 1347118).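 Note: cells exposed to compound for 48 h before the read; nearly all actives have a fitted effect of over 65% in size.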 Note: potency is the fitted concentration of half-maximal effect. In outline:
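Luminescent CellTiter-Glo read-out of metabolically active TC32 cells after 48 h compound exposure. Primary: MIPE 11-point, 0.78 nM–46 µM; NPC 8-point, 0.59 nM–46 µM. Confirmatory: 11-point dilutions.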

Assay [6] can be described thus: qHTS of pediatric cancer cell lines to identify multiple opportunities for drug repurposing: Confirmatory screen for MG 63 (6-TG R) cells (AID 1347119). Note: nearly all actives have a fitted effect of over 55% in size. The procedure, abridged:
as §1

A short description of assay [7]: qHTS of pediatric cancer cell lines to identify multiple opportunities for drug repurposing: Confirmatory screen for control Hh wild type fibroblast cells (AID 1347121). Note: nearly all actives have a fitted effect of over 70% in size. The procedure, abridged: as §1
Assay [8] in a line: qHTS of pediatric cancer cell lines to identify multiple opportunities for drug repurposing: Confirmatory screen for U-2 OS cells (AID 1347122). Note: nearly all actives have a fitted effect of over 65% in size. Note: potency is the fitted concentration of half-maximal effect. The procedure, abridged: as §1
A short description of assay [9]: qHTS of pediatric cancer cell lines to identify multiple opportunities for drug repurposing: Confirmatory screen for Rh41 cells (AID 1347123). Note: nearly all actives have a fitted effect of over 60% in size. Note: potency is the fitted concentration of half-maximal effect. The procedure, abridged:
as §1

Assay [10] in a line: qHTS of pediatric cancer cell lines to identify multiple opportunities for drug repurposing: Confirmatory screen for RD cells (AID 1347124).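 Note: cells exposed to compound for 48 h before viability readout; nearly all actives have a fitted effect of over 65% in size.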 The procedure, abridged:
as §1

Assay [11] can be described thus: qHTS of pediatric cancer cell lines to identify multiple opportunities for drug repurposing: Confirmatory screen for Rh18 cells (AID 1347125). Note: nearly all actives have a fitted effect of over 55% in size. Note: potency is the fitted concentration of half-maximal effect. The procedure, abridged: as §1
Assay [12] is described as follows: qHTS of pediatric cancer cell lines to identify multiple opportunities for drug repurposing: Confirmatory screen for Rh30 cells (AID 1347126). Note: nearly all actives have a fitted effect of over 55% in size. Note: potency is the fitted concentration of half-maximal effect. In outline:
as §1

Assay [13] can be described thus: qHTS of pediatric cancer cell lines to identify multiple opportunities for drug repurposing: Confirmatory screen for Saos-2 cells (AID 1347127). Note: nearly all actives have a fitted effect of over 60% in size. Note: potency is the fitted concentration of half-maximal effect. In outline: as §1
Assay [14] can be described thus: qHTS of pediatric cancer cell lines to identify multiple opportunities for drug repurposing: Confirmatory screen for OHS-50 cells (AID 1347128). Note: potency is the fitted concentration of half-maximal effect. In outline: as §1
The nature of assay [15]: qHTS of pediatric cancer cell lines to identify multiple opportunities for drug repurposing: Confirmatory screen for SK-N-SH cells (AID 1347129).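 Note: cells exposed to compound for 48 h before viability read; nearly all actives have a fitted effect of over 60% in size.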 Note: potency is the fitted concentration of half-maximal effect. In outline: as §1
Assay [16] is described as follows: qHTS of pediatric cancer cell lines to identify multiple opportunities for drug repurposing: Confirmatory screen for DAOY cells (AID 1347114). Note: potency is the fitted concentration of half-maximal effect; nearly all actives have a fitted effect of over 65% in size. In outline:
(§2)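 Viability measured as metabolically active cells via CellTiter-Glo luminescence following 48 hours of compound exposure, 11-point dilutions in confirmatory testing. 500-1,000 cells/well plated 5 hours before dosing; controls were DMSO and 2.3 µM bortezomib.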

A short description of assay [17]: qHTS of pediatric cancer cell lines to identify multiple opportunities for drug repurposing: Confirmatory screen for SJ-GBM2 cells (AID 1347116). Note: nearly all actives have a fitted effect of over 60% in size. The settings on record: outcome: dose series up to 45.9 µM. In outline:
as §2

Inconclusive results are not listed. Calls of active or inactive are those of the source. Calls come from the whole dose curve; as a rule, active = well fitted curve in the direction sought with a large enough effect; inconclusive = small, poorly fitted or top-dose-only effect, or another doubt; inactive = no such curve, though single readings can be large; an effect the other way counts as inactive or inconclusive.

In the case of `NCCc1ccc(O)cc1`, the result in assay [1] and in assay [2] was inactive.

As to `COc1ccc2c(c1OC)C(=O)O[C@H]2[C@@H]1c2cc3c(cc2CCN1C)OCO3`, in [1], the molecule was called inactive.

On to `CCCCCN(C)CCC(O)(P(=O)(O)O)P(=O)(O)O`, for which the result in assay [1] and in [2] was inactive.

For `O=P1(N(CCCl)CCCl)NCCCO1` (configuration not stated), the Potency entry in assay [3], in [4], in [5], in assay [8], in assay [9] and in assay [11] was “inactive” each time. The Potency entry in [12], in assay [13], in assay [14] and in assay [15] was “inactive” throughout. Besides, the outcome in assay [6], in assay [7], in assay [10] and in assay [2] was inactive.

`CC(C)N(CCC(C(N)=O)(c1ccccc1)c1ccccn1)C(C)C` (configuration not stated): the result in [1] and in assay [2] was inactive.

Consider `CC(NC(C)(C)C)C(=O)c1cccc(Cl)c1` (configuration not stated), for which the Potency in [4] is 23.3 µM (active); in [5], 2.93 µM (active); in [8], 4.14 µM (active); in [9], 4.65 µM (active); in [13], 18.5 µM (active). In addition, the result in assay [6], in [7], in [1] and in [2] was inactive. Besides, the Potency result in [11] and in [15] was “inactive” throughout.

Consider `CC(C)c1cccc(C(C)C)c1O`, for which the call in assay [1] and in [2] was inactive.

Consider `CCC1(c2ccc(N)cc2)CCC(=O)NC1=O` (configuration not stated), for which the molecule was called inactive in assay [1] and in [2].

Regarding `COc1cccc2c1C(=O)c1c(O)c3c(c(O)c1C2=O)C[C@@](O)(C(=O)CO)CC3OC1CC(N2CCOC(OC)C2)C(O)C(C)O1` (some centres not stated), the Potency in assay [16] is 32.9 nM (active); in assay [4], 0.0066 µM (active); in assay [5], 0.0059 µM (active); in assay [8], 0.0737 µM (active); in assay [9], 0.0369 µM (active); in assay [11], 52.2 nM (active). The Potency in assay [12] is 46.5 nM (active); in assay [14], 23.3 nM (active); in assay [15], 23.5 nM (active). The call in assay [7] was inactive.

As for `Cc1ncsc1CCCl`, in [2], the molecule was classed as inactive.

Consider `O=c1[nH]oc2c1CCNC2`, for which the molecule was classed as inactive in assay [1] and in assay [2].

For `C[C@](O)(CS(=O)(=O)c1ccc(F)cc1)C(=O)Nc1ccc(C#N)c(C(F)(F)F)c1`, the Potency entry in assay [3], in assay [4], in assay [5], in assay [8], in assay [11] and in assay [12] was “inactive” each time. For the same molecule, the Potency entry in [13], in assay [14] and in assay [15] was “inactive” throughout. The result in [17], in [6], in assay [7] and in assay [10] was inactive.
